Our source for the composite z-score and z-score values is PubChem BioAssay.

A short description of test [1]: compounds binding Alexa647 anti-His antibody – biochemical, small-molecule microarray, 635 nm fluorescence, artefact control for SMM control protein annotation, primary screen (AID 1128).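 Also: score merges feature fluorescence with signal-to-noise for each printed compound spot.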 The following applies: higher = more signal.
Test [2] deals with Human papillomavirus type 1a E7 protein (residues 1-88). Nature of the test: HPV1a E7 small-molecule binders, primary screen, biochemical, small-molecule microarray, residues 1-88, 635 nm (AID 1129). The following applies: small-molecule microarray binding, fluorescence 635 nm; higher = more signal.
Test [3] concerns the target Focal adhesion kinase 1 (Homo sapiens) (UniProt Q05397). Description: PTK2 protein binding on printed compound slides – biochemical, small-molecule microarray, 635/667 nm fluorescence, BSA, DTT, primary screen (AID 1130).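 Also: composite of spot emission at 667 nm and signal to noise over triplicate slides.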 The conditions noted are these: 635 nm fluorescence, higher = more signal.
Test [4] relates to Fibrinogen (Alexa647-labelled). Description: Alexa647-fibrinogen binding to printed small molecules – biochemical, small-molecule microarray, 635/667 nm fluorescence, artefact control for SMM control-protein annotation, profiling panel (AID 1131).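 Also: z-score merges 667 nm fluorescence with per-spot signal-to-noise over triplicate slides.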 The conditions noted are these: fibrinogen-A647 binding fluorescence, higher = more signal.
In test [5] the target is Follistatin (Homo sapiens) (UniProt P19883). Nature of the test: FST protein binding to printed compounds – biochemical, small-molecule microarray, 635/667 nm fluorescence, primary screen (AID 1132). The conditions noted are these: 635 nm fluorescence, higher = more signal.
Test [6] deals with Fibroblast growth factor 2 (Homo sapiens) (UniProt P09038). Nature of the test: basic fibroblast growth factor binding to printed compounds – biochemical, small-molecule microarray, 635/667 nm fluorescence, primary screen (AID 1133). The conditions noted are these: FGF2, fluorescence 635/667, higher = more signal.
Test [7] in a line: JC-1 mitochondrial potential readout, lung cancer cells – cell-based, A549, JC-1 fluorescence, basal, 24 h, 100 nL, profiling panel (AID 1138).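 Also: A549 lung adenocarcinoma cells under basal conditions with no added stimulus; test concentration not given here.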 The conditions noted are these: higher = more signal.
The next test relates to Lefty1. Nature of the test: Lefty1 protein binding to printed compounds – biochemical, small-molecule microarray, 635/667 nm fluorescence, primary screen (AID 1139). The following applies: fluorescence 635/667, higher = more signal.
Test [8] deals with wheat germ agglutinin (Triticum aestivum), Alexa647-labelled. Description: Alexa647-WGA lectin binding to printed small molecules – biochemical, small-molecule microarray, 635/667 nm fluorescence, artefact control for SMM control-protein annotation, profiling panel (AID 1140).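 Also: score merges 667 nm feature emission with signal to noise over triplicate slides.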 The conditions noted are these: WGA-A647 binding, 635 nm fluorescence, higher = more signal.
Test [9] has as its target Luciferin 4-monooxygenase (Photinus pyralis) (UniProt P08659). Description: inhibition of purified Photinus pyralis luciferase – biochemical, luminescence, purified enzyme, 2006 set, primary screen (AID 1141).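 Also: cell-free assay with purified firefly luciferase at 100 ng per well in PBS; test concentration not given here.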 The conditions noted are these: purified firefly luciferase, SteadyGlo luminescence, 30 min; higher = more signal, called active from +8 up or from −8 down.
For test [10], the system named is Wnt5a (protein binding on small-molecule microarray). Nature of the test: small molecules binding Wnt5a protein – biophysical, small-molecule microarray, 635/667 nm fluorescence, primary screen (AID 1142).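 Also: fluorescence read at 667 nm with signal to noise per printed feature.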 The conditions noted are these: 635 nm fluorescence, higher = more signal.
The nature of test [11]: ATP-based viability of Huh7 replicon cells – cell-based, CellTiter-Glo luminescence, basal, 48 h, cytotoxicity control for HCV replication inhibitor project, primary screen (AID 1143).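 Also: Huh7 hepatoma cells carrying a hepatitis C replication reporter with no stimulus; test concentration not given here.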 The conditions noted are these: higher = more signal, called active from +8 up or from −8 down. (In general: In antiviral work, replicon cells carry a viral genome segment that copies itself.)

A short description of test [12]: Pseudomonas biofilm growth suppression – PAO1 strain, BacTiter-Glo luminescence, LB-PBS, primary screen (AID 1144). The conditions noted are these: P. aeruginosa PAO1 biofilm, 12 h, higher = more signal.
Test [13] in a line: basal CRE-LacZ reporter activity in PC12 – cell-based, unstimulated, primary screen (AID 1145). The following applies: no forskolin, luminescence, 4.5 h, higher = more signal, called active from +8 up or from −8 down.
The nature of test [14]: forskolin-driven CRE-LacZ activity in PC12 – cell-based, CRE-LacZ reporter, forskolin-stimulated, primary screen (AID 1146).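 Also: PC12 cells with 6xCRE LacZ reporter stimulated by forskolin 10 µM; beta-galactosidase reporter signal reflecting CREB driven transcription.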 The conditions noted are these: luminescence, 4.5 h, higher = more signal, called active from +8 up or from −8 down.
The target in test [15] is Streptavidin (Streptomyces avidinii) (UniProt P22629). Nature of the test: compounds binding control protein streptavidin – biophysical, small-molecule microarray, 635/667 nm fluorescence, artefact control for SMM compound annotation, primary screen (AID 1147).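 Also: signal reflects streptavidin binding to arrayed compounds as a control protein.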 The conditions noted are these: higher = more signal.
The nature of test [16]: probe aInhba binding on compound microarray – biochemical, small-molecule microarray, 635/667 nm fluorescence, primary screen (AID 1148).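 Also: score merges 667nm spot fluorescence with signal-to-noise for antibody binding to printed compounds.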 The conditions noted are these: higher = more signal.
Test [17] concerns the target Torsin-1A (Homo sapiens) (UniProt O14656). Description: TOR1A wild-type binding on microarray – cell lysate, small-molecule microarray, lysate, 635/667 nm, primary screen (AID 1149). The following applies: COS7 hTOR1A-WT lysate, 635 nm fluorescence, higher = more signal.
Test [18] has the same target. Nature of the test: torsin A mutant lysate binding on microarrays – cell lysate, small-molecule microarray, COS7 lysate, 635/667 nm fluorescence, primary screen (AID 1150).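 Also: score pools 667 nm emission and signal to noise measuring lysate protein binding.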 The following applies: COS7 hTOR1A mutant lysate, 635 nm fluorescence, higher = more signal.
Test [19] concerns Sonic hedgehog protein (Shh). Nature of the test: Sonic hedgehog microarray binding compounds – biochemical, small-molecule microarray, 635/667 nm fluorescence, primary screen (AID 1151).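 Also: Shh protein binding to compounds spotted on small-molecule microarray slides; score combines spot fluorescence intensity with signal-to-noise across triplicate slides.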 The following applies: 635 nm fluorescence, higher = more signal.

Molecules are shown by their SMILES. Active and inactive are the calls of the source. Unless noted, no rule for the calls is given here.

Follistatin (Homo sapiens), sequence (P19883 whole entry, looked up): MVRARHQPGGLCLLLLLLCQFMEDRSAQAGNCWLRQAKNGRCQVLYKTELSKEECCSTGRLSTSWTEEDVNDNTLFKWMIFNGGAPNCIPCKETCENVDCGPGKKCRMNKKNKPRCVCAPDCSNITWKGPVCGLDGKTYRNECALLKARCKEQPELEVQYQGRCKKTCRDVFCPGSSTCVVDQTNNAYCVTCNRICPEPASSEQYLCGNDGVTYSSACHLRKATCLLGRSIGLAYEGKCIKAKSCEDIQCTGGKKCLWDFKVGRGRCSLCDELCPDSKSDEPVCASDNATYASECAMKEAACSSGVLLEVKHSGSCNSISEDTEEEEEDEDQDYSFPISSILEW
Torsin-1A (Homo sapiens), sequence (O14656 whole entry, looked up): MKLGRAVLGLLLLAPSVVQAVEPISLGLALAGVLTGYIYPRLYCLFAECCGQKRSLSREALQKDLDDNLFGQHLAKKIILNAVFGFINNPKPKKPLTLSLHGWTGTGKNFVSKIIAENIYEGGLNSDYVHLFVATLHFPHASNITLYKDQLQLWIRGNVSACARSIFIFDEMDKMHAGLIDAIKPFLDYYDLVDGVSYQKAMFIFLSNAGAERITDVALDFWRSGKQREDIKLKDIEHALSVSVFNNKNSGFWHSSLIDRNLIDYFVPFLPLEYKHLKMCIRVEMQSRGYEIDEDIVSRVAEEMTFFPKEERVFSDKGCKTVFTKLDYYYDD
Streptavidin (Streptomyces avidinii), sequence (P22629 whole entry, looked up): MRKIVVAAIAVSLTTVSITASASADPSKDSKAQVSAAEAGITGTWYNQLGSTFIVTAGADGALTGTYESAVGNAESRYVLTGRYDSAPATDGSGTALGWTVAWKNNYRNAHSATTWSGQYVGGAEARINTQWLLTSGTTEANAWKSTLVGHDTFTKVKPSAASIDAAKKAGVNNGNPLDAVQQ
Fibroblast growth factor 2 (Homo sapiens), sequence (P09038 whole entry, looked up): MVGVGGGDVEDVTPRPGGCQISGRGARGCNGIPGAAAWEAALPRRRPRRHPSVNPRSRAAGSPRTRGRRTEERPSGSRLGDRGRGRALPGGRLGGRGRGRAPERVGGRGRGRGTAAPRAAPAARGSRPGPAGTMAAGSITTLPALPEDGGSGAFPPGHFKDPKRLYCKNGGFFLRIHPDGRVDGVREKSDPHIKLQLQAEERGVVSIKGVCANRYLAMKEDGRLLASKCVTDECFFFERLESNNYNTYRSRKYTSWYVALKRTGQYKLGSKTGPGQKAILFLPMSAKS
Luciferin 4-monooxygenase (Photinus pyralis), sequence (P08659 whole entry, looked up): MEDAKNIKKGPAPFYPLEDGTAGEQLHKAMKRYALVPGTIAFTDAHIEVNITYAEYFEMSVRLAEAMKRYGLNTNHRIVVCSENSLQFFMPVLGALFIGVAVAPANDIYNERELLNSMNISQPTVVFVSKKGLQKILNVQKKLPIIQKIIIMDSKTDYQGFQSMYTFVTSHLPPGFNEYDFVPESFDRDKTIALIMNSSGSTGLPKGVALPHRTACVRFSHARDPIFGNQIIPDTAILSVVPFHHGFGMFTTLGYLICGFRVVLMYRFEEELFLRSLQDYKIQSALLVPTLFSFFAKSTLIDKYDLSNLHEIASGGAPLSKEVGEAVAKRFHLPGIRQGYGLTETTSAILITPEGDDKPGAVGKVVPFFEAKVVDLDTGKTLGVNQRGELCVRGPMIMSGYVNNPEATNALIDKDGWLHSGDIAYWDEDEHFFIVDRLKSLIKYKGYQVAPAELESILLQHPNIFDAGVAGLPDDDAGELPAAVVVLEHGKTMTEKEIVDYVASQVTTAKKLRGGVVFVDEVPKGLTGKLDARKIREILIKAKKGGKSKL
Focal adhesion kinase 1 (Homo sapiens), sequence (Q05397 whole entry, looked up): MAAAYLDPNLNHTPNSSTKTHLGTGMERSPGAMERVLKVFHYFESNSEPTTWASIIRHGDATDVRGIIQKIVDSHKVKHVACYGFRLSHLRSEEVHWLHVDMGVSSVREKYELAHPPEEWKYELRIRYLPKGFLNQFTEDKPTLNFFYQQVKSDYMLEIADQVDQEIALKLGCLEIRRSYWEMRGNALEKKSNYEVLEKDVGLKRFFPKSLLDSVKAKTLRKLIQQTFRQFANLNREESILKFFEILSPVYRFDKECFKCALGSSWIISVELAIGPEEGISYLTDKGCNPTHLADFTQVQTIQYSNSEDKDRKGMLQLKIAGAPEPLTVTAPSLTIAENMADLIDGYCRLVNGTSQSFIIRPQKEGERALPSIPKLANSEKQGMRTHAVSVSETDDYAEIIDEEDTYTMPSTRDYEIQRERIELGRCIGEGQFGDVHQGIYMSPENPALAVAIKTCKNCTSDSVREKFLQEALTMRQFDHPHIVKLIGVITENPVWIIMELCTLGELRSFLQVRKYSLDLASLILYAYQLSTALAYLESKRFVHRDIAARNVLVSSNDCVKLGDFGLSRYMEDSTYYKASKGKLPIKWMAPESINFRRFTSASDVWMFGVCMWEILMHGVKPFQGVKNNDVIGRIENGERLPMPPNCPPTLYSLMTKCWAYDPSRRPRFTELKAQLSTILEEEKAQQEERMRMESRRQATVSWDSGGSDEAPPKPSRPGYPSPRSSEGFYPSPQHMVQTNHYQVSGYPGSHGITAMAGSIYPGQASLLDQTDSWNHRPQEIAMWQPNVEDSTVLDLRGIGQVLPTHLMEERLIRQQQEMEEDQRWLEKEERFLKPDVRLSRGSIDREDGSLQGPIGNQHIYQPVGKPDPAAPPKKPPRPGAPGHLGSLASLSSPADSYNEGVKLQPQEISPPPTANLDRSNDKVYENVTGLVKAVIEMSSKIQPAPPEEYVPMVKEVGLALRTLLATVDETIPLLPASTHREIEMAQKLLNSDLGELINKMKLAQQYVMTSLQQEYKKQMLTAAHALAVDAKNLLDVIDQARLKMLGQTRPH

Regarding `COC(=O)[C@@]1(Cc2ccc(F)cc2)[C@H]2c3cc(C(=O)N(C)C)n(CCN4CCOCC4)c3C[C@H]2CN1C(=O)c1ccccc1`, the composite z-score in test [1] was 1.65; in [2] it was 1.19; in [3], 1.14; in test [4], 0.32; in [5], -0.0389; in test [6] it was -0.708. The composite z-score in the test with Lefty1 was -0.0199; in test [8] it was 0.331; in [10], 0.483; in test [15] it was 1.36; in test [16], 0.17; with Torsin-1A (Homo sapiens) [17], 2.73. Further, the values for the composite z-score (with Torsin-1A (Homo sapiens) [18]; in [19]) were 2.17 and -0.976, respectively. The z-score in [7] is 0.147; in test [9], 2.64 (inactive); in test [11], -1.02 (inactive); in test [12], 0.263 (inactive); in test [13], -0.372 (inactive); in test [14], 0.823 (inactive).
For `C=CCC(OC(C)=O)[C@@H]1[C@@H](N(Cc2cccc3ccccc23)C(=O)c2ccc(C)cc2)c2cc(OCCCO)ccc2N1C(=O)c1ccc2ccccc2n1` (stereo not given in full), the composite z-score was -0.24 in [1]; 0.098 in test [2]; 0.348 in [3]; 0.682 in [4]; 0.584 in test [5]; 0.0013 in [6]. The composite z-score with Lefty1 was 0.644; in test [8], 0.391; in test [10], 0.0305; in test [15], 0.2; in test [16], 0.0664; in the test with Torsin-1A (Homo sapiens) [17], -0.0107. In addition, the composite z-score came to 0.121 with Torsin-1A (Homo sapiens) [18] and 0.709 in test [19]. Further, the z-score in test [7] is 0.644; in [9] it was -1.05 (inactive); in test [11] it was -0.846 (inactive); in test [12], -0.106 (inactive); in [13] it was 0.642 (inactive); in [14], 0.154 (inactive).
With `CCOC(=O)C1=CC[C@@H](c2ccccc2Cl)N(S(=O)(=O)c2ccc(C)cc2)[C@H]1c1cccc(OC)c1`, the composite z-score is 0.413 in [1]; 1.05 in [2]; 0.1 in test [3]; 0.737 in test [4]; 0.176 in test [5]; 0.0652 in test [6]. Also, the composite z-score in the test with Lefty1 is -0.0177; in test [8], 0.54; in [10], 0.142; in test [15], 0.333; in [16], -0.0695; with Torsin-1A (Homo sapiens) [17], 0.368. Besides, the composite z-score with Torsin-1A (Homo sapiens) [18] was 0.0635; in test [19], -0.476. The z-score in [7] is 0.0495; in test [9] it was 0.658 (inactive); in test [11], -1.84 (inactive); in test [12] it was 1.15 (inactive); in test [13], 0.425 (inactive); in test [14] it was 0.173 (inactive).
Regarding `C=CCC(OC(C)=O)[C@@H]1[C@@H](N(Cc2ccc(-c3cccc(C(F)(F)F)c3)o2)C(=O)Cc2ccc(F)cc2)c2cc(OCCCO)ccc2N1C(=O)c1ccc2ccccc2c1` (stereo not given in full), the composite z-score in test [1] is -0.118; in test [2] it was -0.783; in [3] it was -0.192; in test [4] it was -1.67; in test [5], 0.426; in test [6], -0.451. For the same molecule, the composite z-score was 0.479 in the test on Lefty1; -0.486 in test [8]; -0.314 in test [10]; -0.488 in test [15]; -0.2 in test [16]; -0.954 with Torsin-1A (Homo sapiens) [17]. Further, the composite z-score is -0.244 with Torsin-1A (Homo sapiens) [18] and 0.718 in [19]. In addition, the z-score is 0.637 in [7]; 0.354 (inactive) in [9]; -0.376 (inactive) in [11]; -0.25 (inactive) in [12]; 0.279 (inactive) in test [13]; 0.914 (inactive) in test [14].
For the molecule `O=C1C2C=CC(C(O)c3cccs3)N(Nc3ccccc3)C2C(=O)N1c1ccccc1` (stereo not given), the composite z-score was -0.0476 in test [1]; -0.741 in test [2]; 0.948 in test [3]; 0.183 in [4]; 0.761 in [5]; -0.473 in test [6]. Also, the composite z-score was -0.289 in the test on Lefty1; 0.253 in test [8]; 0.114 in test [10]; 0.195 in test [15]; -0.0604 in [16]; -0.372 in the test with Torsin-1A (Homo sapiens) [17]. Besides, the composite z-score was -0.629 with Torsin-1A (Homo sapiens) [18] and 0.0003 in [19]. The z-score is -0.4 in test [7]; -0.802 (inactive) in test [9]; -2.55 (inactive) in test [11]; -0.991 (inactive) in test [12]; -0.136 (inactive) in test [13]; 0.592 (inactive) in test [14].
